A short description of test [1]: qHTS assay to identify small molecule agonists of the estrogen receptor alpha (ER-alpha) signaling pathway in the presence of an antagonist - cell viability counter screen (AID 1259386). Note: series mostly up to about 92 µM; nearly all actives have a fitted effect of over 30% in size. In outline: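 Compounds tested at 15 concentrations for 22 h at 37C alongside 10.0nM (final) ICI-182,780 antagonist, in VM7Luc4E2 cells grown in phenol red-free, charcoal-stripped medium. Viability read by CellTiter-Fluor fluorescence after 1 h reagent incubation.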
On the technique in general: Quantitative high-throughput screening tests each substance at several concentrations.

For test [2], the target named is Progesterone receptor (Homo sapiens) (UniProt P06401). Description: qHTS assay to identify small molecule agonists of the progesterone receptor (PR) signaling pathway (AID 1346784; calls by dose curve; note: nearly all actives have a fitted effect of over 30% in size). In outline:
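PR-UAS-bla HEK 293T cells (beta-lactamase reporter under UAS) in 2% charcoal-stripped FBS, dosed with 23 nL compound after 6 hr, incubated 16hr at 37C. LiveBLAzer B/G FRET substrate added, fluorescence read after 2 hours.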

A short description of test [3]: qHTS assay to identify small molecule agonists of the progesterone receptor (PR) signaling pathway - cell viability counter screen (AID 1346799; calls by dose curve; note: nearly all actives have a fitted effect of over 45% in size). In outline:
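Counter screen in the PR-UAS-bla HEK293T wells (2% charcoal-stripped FBS, 16 h compound exposure at 37 C) after the bla read. CellTiter-Glo added, 30 min at room temperature, luminescence read as cell viability.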

Test [4] in a line: qHTS assay to identify small molecule antagonists of the TGF-beta/Smad signaling pathway - cell viability counter screen (AID 1346824). Note: nearly all actives have a fitted effect of over 50% in size. The procedure, abridged: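 Cytotoxicity counter-screen run in the same wells as the beta-lactamase Smad reporter read: CellTiter-Glo luminescence after 30 min at room temperature. HEK 293T SBE-bla cells had 5 hr compound exposure at 37 C with TGF-beta1 (0.25 ng/mL stock).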

Test [5] in a line: qHTS assay to identify small molecule agonists of the TGF-beta/Smad signaling pathway - cell viability counter screen (AID 1346829). Note: top concentration of the series differs between compounds; nearly all actives have a fitted effect of over 45% in size. The procedure, abridged: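 Cytotoxicity counter screen: CellTiter-Glo luminescence (30 min, room temperature) measured in the SBE-bla HEK 293T reporter wells after 5 hr compound treatment at 37 C and the 2 hr substrate step.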
Test [6] in a line: qHTS assay to identify small molecule agonists of the TGF-beta/Smad signaling pathway (AID 1346859; active = well fitted activation curve with a large enough effect in the signal ratio in the repeat runs, not every such curve was filed as active; the % refers to the signal ratio; note: series mostly up to about 77 µM). In outline: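 SBE-bla HEK293T cells plated overnight, then compound exposure for 5 h at 37 C. Beta-lactamase reporter read with LiveBLAzer B/G FRET substrate after 2 h at room temperature, fluorescence at 405 nm excitation, 460/530 nm emission.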
Test [7] deals with Thyrotropin-releasing hormone receptor (Homo sapiens) (UniProt P34981). Nature of the test: qHTS assay to identify small molecule antagonists of the thyrotropin-releasing hormone receptor (TRHR) signaling pathway (AID 1346877; active = well fitted inhibition curve with a large enough effect in the repeat runs, not every such curve was filed as active; note: series mostly up to about 51 µM). The procedure, abridged:
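Antagonist mode: after a 5 min room-temperature compound exposure, cells were stimulated with 1 nM (final) TRH. Dye-loaded TRHR-HEK293 cells were used, and calcium-dependent fluorescence was followed for 3 min, with 15-point titrations run in triplicate.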

The target is the same in test [8]. Nature of the test: qHTS assay to identify small molecule agonists of the thyrotropin-releasing hormone receptor (TRHR) signaling pathway (AID 1346891; calls by dose curve; note: series mostly up to about 58 µM). The procedure, abridged:
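HEK293 cells expressing TRHR plated 18 h at 37 C/5% CO2, calcium dye-loaded 2 h at 37 C, then compound added (agonist mode); kinetic calcium fluorescence read 3 min at 1 s intervals; 15 concentrations in triplicate.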

Test [9] in a line: Caspase-3/7 induction in HepG2 cells by small molecules, qHTS assay (AID 1346978). Note: nearly all actives have a fitted effect of over 15% in size. The procedure, abridged:
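Caspase-3/7 induction was measured by Caspase-Glo 3/7 luminescence (30 min, room temperature) after a 17 hr compound exposure of wild-type HepG2 cells seeded at 2,000 per well and pre-incubated 5 hr.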

Test [10] is described as follows: Caspase-3/7 induction in CHO-K1 cells by small molecules, qHTS cell viability counter screen (AID 1346979). Note: nearly all actives have a fitted effect of over 35% in size. The procedure, abridged: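 Wild-type CHO-K1 cells (1,500/well) treated with compound after 5 h plating; after 16 h at 37C, viability read as CellTiter-Fluor fluorescence following 1 h reagent incubation, in the same wells as the caspase read.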
Test [11] is described as follows: Caspase-3/7 induction in CHO-K1 cells by small molecules, qHTS assay (AID 1346980). Note: nearly all actives have a fitted effect of over 15% in size. The procedure, abridged: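 Luminescent Caspase-Glo 3/7 read (30min, room temperature) quantified apoptosis induction. Cells were wild-type CHO-K1, treated with compound for 17hr at 37 C and 5% CO2.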
Test [12] concerns the target Nuclear receptor subfamily 1 group I member 2 (Rattus norvegicus) (UniProt Q9R1A7). Description: Rat pregnane X receptor (rPXR) activation by small molecules, qHTS assay (AID 1346983). Note: nearly all actives have a fitted effect of over 20% in size. To be noted: rPXR luciferase reporter cells, One-Glo luminescence, 24 h; max activation: stronger effect = higher value. The procedure, abridged:
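Luminescent readout (One-Glo luciferase, 30 min room temperature) followed 24 hr compound treatment at 37 C of rPXR cells plated 2,000 per well and preincubated 5hr; qHTS format with compounds delivered in DMSO.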

Test [13] has as its target Progesterone receptor (Homo sapiens) (UniProt P06401). Nature of the test: qHTS assay to identify small molecule antagonists of the progesterone receptor (PR) signaling pathway (AID 1346795; active = well fitted inhibition curve with a large enough effect in the signal ratio in the repeat runs, not every such curve was filed as active; the % refers to the signal ratio). The procedure, abridged: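 PR-UAS-bla HEK293T cells with beta-lactamase reporter under UAS control, in 2% charcoal-stripped FBS, treated with compounds plus 1 nM promegestone (R5020, final) for 16 hr at 37C. Read-out: FRET beta-lactamase substrate fluorescence after 2 hr at room temperature.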

Test [14] is described as follows: qHTS assay to identify small molecule antagonists of the progesterone receptor (PR) signaling pathway - cell viability counter screen (AID 1346798). Note: series mostly up to about 92 µM; nearly all actives have a fitted effect of over 50% in size. The procedure, abridged:
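PR-UAS-bla HEK293T cells, 3,000/well in 2% charcoal-stripped FBS medium, dosed with compounds plus R5020 agonist and incubated 16 h at 37C. Viability then measured in the same wells by CellTiter-Glo luminescence after 30 min at RT.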

Test [15] is described as follows: Human pregnane X receptor (PXR) small molecule agonists, qHTS cell viability counter screen (AID 1346977). Note: nearly all actives have a fitted effect of over 50% in size. The procedure, abridged:
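PXR-Luc HepG2 cells (2,000/well, 5% charcoal-stripped FBS) preincubated 5 hr, then exposed to compounds 24 hr at 37 C. Viability read in the same wells by CellTiter-Fluor fluorescence, reagent added at 23 hr, 1 hr incubation.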

Test [16] in a line: Caspase-3/7 induction in HepG2 cells by small molecules, qHTS cell viability counter screen (AID 1346981). Note: series mostly up to about 92 µM; nearly all actives have a fitted effect of over 30% in size. In outline:
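CellTiter-Fluor fluorescence measured viability in the same wells used for Caspase-Glo 3/7. HepG2 (wild type) at 2,000 cells/well were pre-incubated 5 hr, dosed, and given reagent at 16 hr, with 1 hr further at 37C.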

Test [17] deals with Nuclear receptor subfamily 1 group I member 2 (Homo sapiens) (UniProt O75469). Description: Human pregnane X receptor (PXR) small molecule agonists, qHTS assay (AID 1346982). Note: nearly all actives have a fitted effect of over 35% in size. Note: potency is the fitted concentration of half-maximal effect. In outline:
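Agonist mode: luminescence from ONE-Glo after 24 h compound exposure at 37C in HepG2 cells carrying hPXR-responsive CYP3A4 luciferase, plated in charcoal-stripped serum medium 5 h beforehand.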

The target of test [18] is Cytochrome P450 2D6 (Homo sapiens) (UniProt P10635). Nature of the test: Cytochrome P450 Family 2 Subfamily D Member 6 (CYP2D6) small molecule antagonists: luciferase reporter qHTS assay (AID 1671196). For activity change, negative = inhibition: series mostly up to about 120 µM. Note: nearly all actives have a fitted effect of over 50% in size. Note: potency is the fitted concentration of half-maximal effect. In outline: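 CYP2D6 activity was followed as luminescence from its luciferin product after a 1 h NADPH-driven reaction at room temperature. Enzyme-substrate mix and compound were pre-incubated for 10 min, and the signal was read 20 min after adding detection reagent.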

A number with no mark means an inactive call. Inconclusive results are not listed. Calls of active or inactive are those of the source. Unless noted, calls come from the whole dose curve; as a rule, active = well fitted curve in the direction sought with a large enough effect in the repeat runs; inconclusive = weak or mixed curves; inactive = no such curve, though single readings can be large; an effect the other way counts as inactive or inconclusive.
% is set by controls: 0 for no effect and ±100 for the full control effect.

Sequence of Cytochrome P450 2D6 (Homo sapiens) (P10635 whole entry, looked up): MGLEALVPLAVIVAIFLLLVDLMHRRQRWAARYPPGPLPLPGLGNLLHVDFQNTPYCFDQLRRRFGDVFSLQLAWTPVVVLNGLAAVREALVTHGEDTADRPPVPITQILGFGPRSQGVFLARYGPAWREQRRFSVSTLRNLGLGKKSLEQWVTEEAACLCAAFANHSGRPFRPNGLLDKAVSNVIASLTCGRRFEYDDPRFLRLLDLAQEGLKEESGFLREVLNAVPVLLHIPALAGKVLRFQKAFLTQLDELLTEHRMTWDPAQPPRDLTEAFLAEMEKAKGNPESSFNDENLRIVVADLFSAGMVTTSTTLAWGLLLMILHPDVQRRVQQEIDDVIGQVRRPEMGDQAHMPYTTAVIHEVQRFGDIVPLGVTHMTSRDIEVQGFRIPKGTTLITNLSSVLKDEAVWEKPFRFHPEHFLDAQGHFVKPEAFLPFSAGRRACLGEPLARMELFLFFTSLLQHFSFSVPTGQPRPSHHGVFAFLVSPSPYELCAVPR
Sequence of Progesterone receptor (Homo sapiens) (P06401 whole entry, looked up): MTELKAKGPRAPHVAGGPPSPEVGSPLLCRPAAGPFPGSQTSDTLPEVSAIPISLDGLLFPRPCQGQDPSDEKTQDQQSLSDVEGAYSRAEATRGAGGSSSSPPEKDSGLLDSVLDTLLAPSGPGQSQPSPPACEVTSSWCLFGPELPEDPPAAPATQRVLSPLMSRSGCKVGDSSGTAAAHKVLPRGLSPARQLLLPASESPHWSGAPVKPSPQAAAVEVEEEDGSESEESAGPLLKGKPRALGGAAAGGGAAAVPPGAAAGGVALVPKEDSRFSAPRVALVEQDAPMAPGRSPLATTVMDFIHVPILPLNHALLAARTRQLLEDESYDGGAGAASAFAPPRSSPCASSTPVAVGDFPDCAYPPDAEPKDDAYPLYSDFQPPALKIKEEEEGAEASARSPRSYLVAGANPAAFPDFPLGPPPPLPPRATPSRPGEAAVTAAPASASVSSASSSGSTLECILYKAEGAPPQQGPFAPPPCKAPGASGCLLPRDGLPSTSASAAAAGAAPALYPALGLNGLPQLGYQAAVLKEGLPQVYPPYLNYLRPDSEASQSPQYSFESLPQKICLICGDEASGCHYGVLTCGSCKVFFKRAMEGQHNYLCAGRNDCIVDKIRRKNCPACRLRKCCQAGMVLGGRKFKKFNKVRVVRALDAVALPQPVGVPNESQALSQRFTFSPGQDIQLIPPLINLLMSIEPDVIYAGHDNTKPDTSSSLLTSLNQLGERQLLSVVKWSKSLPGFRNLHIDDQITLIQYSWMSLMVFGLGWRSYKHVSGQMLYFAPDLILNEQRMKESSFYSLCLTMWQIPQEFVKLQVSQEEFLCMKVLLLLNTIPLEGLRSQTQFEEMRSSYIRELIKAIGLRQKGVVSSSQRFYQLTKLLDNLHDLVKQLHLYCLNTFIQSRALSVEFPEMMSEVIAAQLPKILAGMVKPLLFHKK
Sequence of Thyrotropin-releasing hormone receptor (Homo sapiens) (P34981 whole entry, looked up): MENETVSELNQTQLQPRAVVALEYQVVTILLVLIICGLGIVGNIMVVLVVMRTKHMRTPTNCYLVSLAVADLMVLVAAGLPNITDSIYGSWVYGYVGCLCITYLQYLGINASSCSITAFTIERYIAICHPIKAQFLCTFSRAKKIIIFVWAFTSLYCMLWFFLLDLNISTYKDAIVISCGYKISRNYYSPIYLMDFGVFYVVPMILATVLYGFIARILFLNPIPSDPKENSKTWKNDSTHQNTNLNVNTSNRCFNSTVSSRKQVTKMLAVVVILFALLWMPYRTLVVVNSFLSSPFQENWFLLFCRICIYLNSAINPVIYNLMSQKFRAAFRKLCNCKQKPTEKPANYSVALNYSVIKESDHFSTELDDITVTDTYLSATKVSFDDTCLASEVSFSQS
Sequence of Nuclear receptor subfamily 1 group I member 2 (Homo sapiens) (O75469 whole entry, looked up): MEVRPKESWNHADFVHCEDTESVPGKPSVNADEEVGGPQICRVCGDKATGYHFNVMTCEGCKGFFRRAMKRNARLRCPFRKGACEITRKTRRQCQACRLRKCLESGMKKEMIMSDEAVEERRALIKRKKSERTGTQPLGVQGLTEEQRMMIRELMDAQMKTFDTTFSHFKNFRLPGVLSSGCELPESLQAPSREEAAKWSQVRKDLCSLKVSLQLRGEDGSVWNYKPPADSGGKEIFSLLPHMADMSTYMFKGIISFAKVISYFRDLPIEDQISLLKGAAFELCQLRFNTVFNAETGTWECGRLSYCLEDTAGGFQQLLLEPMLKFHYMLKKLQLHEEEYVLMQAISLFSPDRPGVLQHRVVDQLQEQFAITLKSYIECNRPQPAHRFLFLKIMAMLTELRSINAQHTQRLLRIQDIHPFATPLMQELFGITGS
Sequence of Nuclear receptor subfamily 1 group I member 2 (Rattus norvegicus) (Q9R1A7 whole entry, looked up): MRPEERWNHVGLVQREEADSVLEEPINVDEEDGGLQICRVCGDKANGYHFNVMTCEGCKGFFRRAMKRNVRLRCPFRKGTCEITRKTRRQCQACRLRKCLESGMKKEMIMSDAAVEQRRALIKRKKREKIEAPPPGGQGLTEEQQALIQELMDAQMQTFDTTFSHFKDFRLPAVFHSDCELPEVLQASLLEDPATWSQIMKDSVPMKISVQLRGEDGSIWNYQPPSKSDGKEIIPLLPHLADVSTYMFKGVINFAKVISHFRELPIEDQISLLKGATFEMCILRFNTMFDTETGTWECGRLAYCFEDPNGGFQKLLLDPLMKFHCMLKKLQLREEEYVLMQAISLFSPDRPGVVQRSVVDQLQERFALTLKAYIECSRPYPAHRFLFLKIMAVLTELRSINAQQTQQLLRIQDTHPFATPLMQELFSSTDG

Take `CN(C)C/C=C(/c1ccc(Br)cc1)c1cccnc1`: the Potency entry in test [1], in test [3], in [4], in test [5], in test [8] and in [10] was “inactive” in each case. Moreover, the Potency result in test [11] was “inactive”. Moreover, the result in test [2], in test [6], in test [7] and in test [9] was inactive. For the same molecule, the max activation in test [12] was -0.374%.

Regarding `O=C(O)c1cn(C2CC2)c2cc(Cl)c(F)cc2c1=O`, the Potency result in [1], in [13], in test [14], in test [3], in test [4] and in [5] was “inactive” in each case. Moreover, the Potency result in test [8], in test [15], in test [10], in [11], in test [16] and in test [17] was “inactive” each time. Also, in test [18], the Potency result was “inactive”. The molecule was called inactive in [7] and in [9].

For `O=C(C(=O)c1ccc(Br)cc1)c1ccc(Br)cc1`, the activity change, negative = cytotoxicity in [1] is 0.0353% [at 19 µM]; in test [3], 14.5% [at 19 µM]; in test [5], 0.5% [at 15.8 µM]; in [15], -1.5% [at 19 µM]; in test [10], 1.57% [at 19 µM]; in [16], 2.21% [at 19 µM]. Also, the viability change, negative = cytotoxic in test [4] is 7.81% [at 15.8 µM]. The values for the activation in test [6], in test [8] and in test [17] were 2.2% [at 15.8 µM], 0.083% [at 11.8 µM] and 1.54% [at 19 µM], respectively. Further, in [7], the activity, negative = inhibition was -2.27% [at 10.5 µM]. For the same molecule, the caspase activation in [9] was -0.0549% [at 19 µM]. Moreover, the caspase-3/7 activation in test [11] is 0.394% [at 19 µM]. In addition, the activity change, negative = inhibition in test [18] is 1.74% [at 23.6 µM].

As to `CCCCCOC(=O)COc1cc(N2C(=O)C3=C(CCCC3)C2=O)c(F)cc1Cl`, the molecule was called inactive in [2], in [6] and in [9]. Further, the Potency entry in test [13], in test [14], in test [3], in test [4], in [5] and in test [10] was “inactive” in each case. Besides, the Potency result in test [11] was “inactive”. The Potency in test [18] is 25.2 µM (active).

Consider `O=C(/C=C/c1ccc(O)c(O)c1)O[C@@H]1C[C@](O)(C(=O)O)C[C@@H](O)[C@H]1O`, for which the call in test [2], in [6], in [7] and in [9] was inactive. For the same molecule, the Potency entry in test [13], in test [14], in test [3], in [4], in [5] and in test [8] was “inactive” in each case. For the same molecule, the Potency result in test [11], in test [16], in test [17] and in [18] was “inactive” in each case.

As to `O=C(Cl)c1ccc([N+](=O)[O-])cc1`, the Potency entry in test [1], in [3], in [4], in test [5], in [8] and in [15] was “inactive” in each case. Besides, the Potency entry in test [10] and in [11] was “inactive” throughout. Also, the call in [6], in test [7] and in [9] was inactive. The Potency in [17] is 5.35 µM (active).

For the molecule `CC(C)c1ccc2c(C(C)C)cc(C(C)C)c(S(=O)(=O)O)c2c1`, the Potency result in [1], in [13], in test [14], in test [3], in [4] and in [5] was “inactive” each time. The Potency result in test [8], in [15], in test [10], in test [11], in test [16] and in test [18] was “inactive” each time. The molecule was classed as inactive in test [6], in test [7] and in test [9]. Also, in [17], the Potency was 25.2 µM (active).

As for `CCN(CC)C(C)=O`, the result in test [2], in [6], in [7] and in test [9] was inactive. In addition, the Potency result in test [13], in [14], in [3], in test [4], in test [5] and in [8] was “inactive” in each case. Moreover, the Potency result in test [15], in test [10], in test [11], in test [16] and in [17] was “inactive” in each case.

As to `COc1ccc(C(C)=O)cc1`, the call in [2], in test [6], in [7] and in [9] was inactive. The Potency result in test [13], in test [14], in [3], in test [4], in [5] and in [8] was “inactive” in each case. Further, the Potency entry in [15], in [10], in test [11], in [16], in test [17] and in test [18] was “inactive” each time.

For the origin of these results see PubChem BioAssay (Tox21).
